From PubChem BioAssay AID624330 (Southern Research Specialized Biocontainment Screening …, 2012)
Among all 340,000 compounds or so, about 2,100 (0.62%) were called active.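 The calls were made as follows: active = first-screen hits whose inhibition reached a set limit at any dose in the follow-up dose series; inconclusive = inhibition above the set first-screen limit but never retested; inactive = the rest.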 A selection follows. Results with a measured potency or affinity are listed apart.

Each compound was assayed against Rac GTPase-activating protein 1 (Homo sapiens) (UniProt Q9H0H5) (assay: MgcRacGAP GTPase-activating activity inhibitors, confirmation, biochemical, ADP Hunter fluorescence, primary and confirmatory (AID 624330;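 also: fluorescence reports GDP produced by GAP-driven GTP hydrolysis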)). Settings: MgcRacGAP-stimulated Rac1 GTP hydrolysis, at 30 µM, active compounds read high, GST-tagged Rac1 F28L mutant substrate.
Sequence of Rac GTPase-activating protein 1 (Homo sapiens) (Q9H0H5 whole entry, looked up): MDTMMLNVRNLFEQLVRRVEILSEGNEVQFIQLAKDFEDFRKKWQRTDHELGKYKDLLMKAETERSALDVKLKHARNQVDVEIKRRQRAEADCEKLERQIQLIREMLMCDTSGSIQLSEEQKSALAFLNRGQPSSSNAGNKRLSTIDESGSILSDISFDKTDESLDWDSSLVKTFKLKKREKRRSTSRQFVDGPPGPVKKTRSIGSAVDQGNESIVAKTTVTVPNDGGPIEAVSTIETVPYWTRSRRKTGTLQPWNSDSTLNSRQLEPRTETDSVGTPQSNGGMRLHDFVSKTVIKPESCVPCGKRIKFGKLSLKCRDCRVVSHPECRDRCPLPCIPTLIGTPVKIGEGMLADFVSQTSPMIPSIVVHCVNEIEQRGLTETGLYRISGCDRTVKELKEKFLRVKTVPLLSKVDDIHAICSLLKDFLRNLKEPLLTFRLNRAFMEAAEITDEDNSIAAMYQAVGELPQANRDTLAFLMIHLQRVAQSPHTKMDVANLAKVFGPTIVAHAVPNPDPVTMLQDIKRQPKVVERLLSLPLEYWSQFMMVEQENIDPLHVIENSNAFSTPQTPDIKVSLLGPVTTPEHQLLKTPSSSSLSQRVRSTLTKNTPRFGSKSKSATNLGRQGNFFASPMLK

inhibition, inactive:
CC(NC(=O)c1cccc(C(F)(F)F)c1)C1CCCO1 (centres undefined) 6.29%
O=c1cc(-c2ccc(O)cc2)oc2cc(O)c([C@@H]3O[C@H](CO)[C@@H](O)[C@H](O)[C@H]3O)c(O)c12 4.21%
O=c1c2cc(O)c(O)cc2oc2cc(O)c(C3OC(CO)C(O)C(O)C3O)c(O)c12 (centres undefined) 23.9%
COc1ccc(-c2cc(=O)c3c(O)cc(OC4OC(COC5OC(C)C(O)C(O)C5O)C(O)C(O)C4O)cc3o2)cc1O (centres undefined) 4.67%
O=c1cc(-c2ccc(O)cc2)oc2cc(O)c(C3OC(CO)C(O)C(O)C3O)c(O)c12 (centres undefined) 12.2%
O=c1cc(-c2ccc(O)cc2)oc2c([C@@H]3O[C@H](CO)[C@@H](O)[C@H](O)[C@H]3O)c(O)c([C@@H]3O[C@H](CO)[C@@H](O)[C@H](O)[C@H]3O)c(O)c12 5.95%
CC1OC(OCC2OC(Oc3c(-c4ccc(O)cc4)oc4cc(O)cc(O)c4c3=O)C(O)C(O)C2O)C(O)C(O)C1O (centres undefined) 7.46%
CCn1ncc([N+](=O)[O-])c1C(=O)Nc1c(C)nn(Cc2ccc(F)cc2)c1C -5.73%
CN(C)S(=O)(=O)N1CCN(Cc2ccccc2)CC1 -9.47%
COc1cccc(C(=O)NC2(C(F)(F)F)N=C3SCCN3C2=O)c1 (centres undefined) 8.58%
COc1ccc(C(=O)N/N=C(/C)c2cccc(NC(=O)c3ccccc3F)c2)cc1 6.03%
Cc1nc2ccccc2c(=O)n1NC(=O)Cc1ccc(Br)cc1 1.21%
C=CCc1c(C)nc(-c2ccccc2)nc1N/N=C/c1ccccc1 9.45%
C=CCc1c(C)nc(-c2ccccc2)nc1Nc1ccccc1O -2.42%
COc1ccc(NC(=O)CN2C(=O)C(C)Oc3ccccc32)c(OC)c1 (centres undefined) 9.91%
CC(C)(C)C(=O)NCc1ccc(C(=O)CSc2nnc3n2CCCCC3)s1 9.14%
CCOc1ccc(C(CC(=O)O)NC(=O)c2ccco2)cc1OC (centres undefined) 5.75%
COc1cccc(/C=N/Nc2cc(Cl)nc(C)n2)c1O -19.7%
Cc1cc(N/N=C/c2ccc(O)cc2O)c2ccccc2n1 -8.64%
Cc1cc(N/N=C/c2ccc(O)cc2O)nc(-c2ccccc2O)n1 9.61%
Oc1cccc(C=NNc2ccccn2)c1 2.05%
Oc1ccc(/C=N/Nc2cccc3cccnc23)c(O)c1 0.03%
Oc1ccc(/C=N/Nc2ccc3ccccc3c2)c(O)c1 9.51%
Cc1ccc(-c2c(C(=O)NC(C)C)oc(=O)c3ccccc23)cc1 5.65%
CCCCSc1ncnc2c1ncn2C1CCCCO1 (centres undefined) 0.67%
CC12CCC(C(=O)Nc3cc(Cl)ccc3Cl)(C(Br)C1=O)C2(C)C (centres undefined) 8%
CC(=O)/C(=C/N(C)C)Sc1ccc(C)cc1 -4.58%
COC(=O)[C@@]12CCCN1[C@H](c1ccc(-c3ccccc3)cc1)[C@@H]1C(=O)N(C)C(=O)[C@@H]12 10.8%
O=C(COC(=O)CCS(=O)(=O)c1ccc(Cl)cc1)Nc1ncc(Cl)cc1Cl -0.72%
CCOc1ccc(N2C(=O)S/C(=C\c3ccc(O)c(OCC)c3)C2=O)cc1 9.4%
COc1ccc(/C=C2\SC(=O)N=C2N)cc1OC -3.06%
NC1=NC(=O)/C(=C\c2ccc(O)c([N+](=O)[O-])c2)S1 2.32%
CCN=C1S/C(=C\c2cc(OCC)c(O)cc2Br)C(=O)N1CC 14.2%
C=CCOc1ccc(/C=C2\SC(N)=NC2=O)cc1OC 7.81%
CC(C)(C)c1ccc(/C=C2\SC(=O)N=C2N)cc1 2.11%
CCN=C1S/C(=C\c2ccc(OCC)c(OC)c2)C(=O)N1CC 2.65%
NC1=NC(=O)S/C1=C\c1ccc(F)cc1 -6.63%
C/C=C/c1ccc(OCCN2CCc3ccccc3C2)c(OC)c1 17.9%
Cc1ccc(C)c(NC(=O)CN(C)C(=O)c2cc([N+](=O)[O-])ccc2N2CCOCC2)c1 5.45%
Cc1ccc(SCC(=O)OCC(=O)N(CC(C)C)C2CCS(=O)(=O)C2)cc1C (centres undefined) 9.24%
O=C(COC(=O)COc1ccc(Cl)cc1Br)NC1CC1 -1.39%
O=C(NCCN1CCOCC1)c1ccc(CS(=O)c2ccccc2Cl)o1 (centres undefined) -0.13%
COc1ccc(N2CCN(Cc3nc4sc(C)c(C)c4c(=O)[nH]3)CC2)cc1 -6.7%
COc1cc(/C=C2/NC(=O)N(Cc3ccccc3F)C2=O)cc(OC)c1O 26.3%
COc1ccc(/C=C2/NC(=O)N(Cc3ccccc3F)C2=O)cc1OC 5.3%
CSc1ccc(CN2CCC(n3nccc3NC(=O)C3CCOC3)CC2)cc1 (centres undefined) 3.42%
CC(=O)Nc1ccc(NC(=O)CCc2ccc(C)o2)cc1 10.6%
Cc1ccc[n+](CC(=O)Nc2ccc(C)c(C)c2)c1 -1.74%
CC(=O)c1ccc(NC(=O)C[n+]2cccc(C)c2)cc1 8.06%
Cc1ccc(NC(=O)CCc2ccc(C)o2)cc1 -3.13%
CCOC(=O)C1C(c2cc(OC)c(O)c(OC)c2)NC(=S)NC1(O)C(F)(F)F (centres undefined) 4.21%
Cc1ccc(CNC(=O)C(c2ccccc2)c2ccccc2)cc1 6.74%
COc1ccc(S(=O)(=O)NNC(=O)c2cc3ccccc3o2)cc1 9.6%
O=C(NC1CC1)c1cc(F)c(F)cc1Cl 6.75%
O=C(/C=C/c1ccc(Br)o1)Nc1nccs1 -0.09%
O=C(Nc1ccc2c(c1)OC1(CCCC1)O2)C1CC1 9.85%
Nc1ccc2c(c1)OC1(CCCCC1)O2 22.8%
CC(O)[C@H]1CNC(=O)C(=O)N1CCc1cccc(F)c1 (some centres undefined) 5.42%
COc1ccccc1N1CCN(Cc2ccc(Br)o2)CC1 29.6%
CCN1CCN(C(=O)C2CCN(Cc3cc(Cl)ccc3O)CC2)CC1 12.1%
COc1ccccc1N1CCN(Cc2ccsc2)CC1 25.3%
CCOc1ccc(CN2CCC(C(=O)N3CCN(c4ccccc4F)CC3)CC2)cc1OC 23.7%
O=C(C1CC1)N1CCN(Cc2ccccc2)CC1 7.23%
COc1cc(CN2CCN(c3cccc(C)c3C)CC2)cc(OC)c1O 27%
COc1ccc(CN2CCC(C(=O)N3CCN(c4ccccc4F)CC3)CC2)cc1OC 8.86%
COc1cc(CN2CCC(C(=O)N3CCN(c4ccccc4F)CC3)CC2)cc(OC)c1O 23.4%
CCC(C)NC(=O)C1c2ccccc2C(=O)N1Cc1ccc(F)cc1 (centres undefined) 8.48%
COc1ccc(NC(=O)CCCC(=O)O)cc1Cl 4.87%
CC(=O)c1ccc(S(=O)(=O)NCCC(=O)OC(C)C(=O)Nc2ccc(F)cc2)cc1 (centres undefined) 5.33%
N#C/C(=C\c1cn(CC(=O)N2CCCCC2)c2ccccc12)C(=O)NCc1ccc2c(c1)OCO2 8.24%
Cc1cc(NC(=O)c2ccc(C#N)cc2)n(-c2ccccn2)n1 4.99%
N#Cc1ccc(OCc2nnc(SCC(=O)N3CCCc4ccccc43)n2-c2ccccc2)cc1 3.45%
CCCCN(C)CCNC(=O)Cn1c(=O)sc2ccccc21 5.94%
NC(N)=Nc1ccc(C=C2C=Cc3ccccc32)cc1 1.28%
C=CCN(CC=C)Cc1nc(N)nc(Nc2ccccc2C)n1 6.1%
CCOC(=O)CN=C1CC(C)(C)CC2=C1Sc1ncnc(N(C)C)c1N2 6.53%
CC1(C)CC(=O)C([N+](=O)[O-])=C(NCCCC(=O)O)C1 6.3%
Cc1ccc(S(=O)(=O)/N=C/N(C)C)cc1 4.85%
O=C(NCc1ccco1)c1ccc(S(=O)(=O)N2CCOCC2)cc1 12.1%
CCOC(=O)c1ccc(NC(=O)Nc2c(C)nn(C)c2C)cc1 6.05%
COc1ccc(CCNc2ccc(N3C(=O)CC(C)C3=O)cc2[N+](=O)[O-])cc1 (centres undefined) 3.45%
CC1CC(=O)N(c2ccc(NCCc3ccccc3)c([N+](=O)[O-])c2)C1=O (centres undefined) 12.4%
COCCNC(=O)C1CCCN(S(=O)(=O)c2c(C)noc2/C=C/c2cccs2)C1 (centres undefined) 5.26%
Cc1cc(Cc2cc(C)c(N)cc2C)c(C)cc1N 11.3%
Cc1cc(C)c(N)cc1C 5.41%
COc1ccc(S(=O)(=O)N(C)C[C@H]2Oc3c(NC(=O)C4CC4)cccc3C(=O)N([C@H](C)CO)C[C@@H]2C)cc1 13.9%
CC(=O)c1c(Nc2cccc(F)c2)oc(C)cc1=O 8.68%
CCc1ccc(Nc2oc(C)cc(=O)c2C(C)=O)cc1 2.6%
O=C(c1cccc(NS(=O)(=O)c2ccc(Br)cc2)c1)N1CCN(c2ccccc2O)CC1 -1.11%
CC(O)CNc1nc2ccccc2n1CC(=O)NC12CC3CC(CC(C3)C1)C2 (centres undefined) -6.35%
O=C(Nc1ccccc1)c1cccc(NC(=O)c2ccco2)c1 11.5%
CCOc1ccc(OCCOCCNCCOC)cc1 12.8%
Cc1cc(Cl)cc(C)c1OCCNCc1ccccc1 26.3%
O=[N+]([O-])c1ccccc1OCCOc1ccccc1[N+](=O)[O-] 7.67%
CCc1cc(OCCCCNCc2ccccc2)ccc1Cl 28.9%
Clc1cccc(Cl)c1OCCOCCNCc1ccccc1 22.1%
O=[N+]([O-])c1ccccc1OCCCNCc1ccccc1 21.2%
Cc1cc(OCCOCCN(C)C)ccc1Cl 9.69%
CCCOc1ccc(OCCOCCNCc2ccccc2)cc1 19.2%
